Laboratory results: PMC4336329 (PLoS ONE, 2015)
Screen size: about 310,000 compounds; about 14,000 (4.5%) showed an effect of 50% or more. Effects have a minus sign here. The sample as a whole holds a higher share of strong results than the screen did.

The compounds below were run against human ether-à-go-go-related gene (hERG) potassium channel (human, UniProt Q12809) (assay: primary screen, population patch clamp on CHO cells stably expressing hERG; higher = less effect of the substance).
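Note: peak tail current of the secondary pulse compared with the same well before compound.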

human ether-à-go-go-related gene (hERG) potassium channel, sequence (Q12809 whole entry, looked up): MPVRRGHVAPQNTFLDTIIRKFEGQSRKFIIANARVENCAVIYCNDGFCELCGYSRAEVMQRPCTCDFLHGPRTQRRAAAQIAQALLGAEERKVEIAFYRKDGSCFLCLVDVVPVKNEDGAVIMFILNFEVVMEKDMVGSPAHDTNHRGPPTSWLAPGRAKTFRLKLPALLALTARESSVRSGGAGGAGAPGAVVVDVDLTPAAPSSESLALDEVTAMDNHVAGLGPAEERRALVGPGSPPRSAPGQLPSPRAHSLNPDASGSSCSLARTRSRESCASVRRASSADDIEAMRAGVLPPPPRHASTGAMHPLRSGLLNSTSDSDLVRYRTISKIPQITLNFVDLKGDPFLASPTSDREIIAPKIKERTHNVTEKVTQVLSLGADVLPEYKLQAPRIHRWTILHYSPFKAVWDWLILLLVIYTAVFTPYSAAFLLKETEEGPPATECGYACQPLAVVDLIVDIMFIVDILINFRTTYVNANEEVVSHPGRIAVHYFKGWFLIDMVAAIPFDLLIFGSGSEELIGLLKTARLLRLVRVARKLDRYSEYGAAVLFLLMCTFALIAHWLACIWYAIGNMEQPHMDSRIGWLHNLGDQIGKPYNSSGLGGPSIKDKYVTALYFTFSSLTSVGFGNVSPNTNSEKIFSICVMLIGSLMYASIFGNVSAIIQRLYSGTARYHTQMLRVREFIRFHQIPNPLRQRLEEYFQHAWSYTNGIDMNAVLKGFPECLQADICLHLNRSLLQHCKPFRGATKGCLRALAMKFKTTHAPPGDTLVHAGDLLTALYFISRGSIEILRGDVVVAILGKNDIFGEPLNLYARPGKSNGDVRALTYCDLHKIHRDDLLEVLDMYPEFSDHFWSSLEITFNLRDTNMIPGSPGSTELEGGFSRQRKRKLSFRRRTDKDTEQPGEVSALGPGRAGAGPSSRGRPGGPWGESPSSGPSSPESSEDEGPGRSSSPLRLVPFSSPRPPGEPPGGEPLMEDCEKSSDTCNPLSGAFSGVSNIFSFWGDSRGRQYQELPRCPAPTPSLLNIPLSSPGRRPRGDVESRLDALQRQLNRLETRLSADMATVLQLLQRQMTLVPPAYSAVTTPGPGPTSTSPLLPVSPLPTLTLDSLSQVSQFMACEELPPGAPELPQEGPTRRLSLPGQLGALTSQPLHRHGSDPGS

Question: Which “hERG current change (%, negative = inhibition) at 10uM” value does the source give for `CNS(=O)(=O)c1ccc2c3c(cccc13)C(=O)N2` here?
Answer: 9.73%

Question: For `COc1ccccc1CN1CCCC(C(=O)N2CCCCC2)C1.O=C(O)C(=O)O` (stereo not drawn), which “hERG current change (%, negative = inhibition) at 10uM” value is on record?
Answer: 10.6%

Question: With `Cc1cc(C)cc(NC(=O)CSc2nnc(-c3ccccc3C)o2)c1` as the compound, how does the “hERG current change (%, negative = inhibition) at 10uM” value read?
Answer: 3.37%

Question: Which “hERG current change (%, negative = inhibition) at 10uM” value does the source give for `COc1ccc(-c2cnc(NCc3cc4c(cc3[N+](=O)[O-])OCO4)n2C)cc1` here?
Answer: -48.4%

Question: Which “hERG current change (%, negative = inhibition) at 10uM” value does the source give for `COc1ccc(C2(c3ccc(OC)cc3)NC(=O)N(CC(=O)Nc3ccccc3)C2=O)cc1` here?
Answer: 28.6%

Question: With `CCc1cc2cc(C)cc(C)c2nc1SCC(=O)N1CCN(C(=O)c2ccco2)CC1` as the compound, how does the “hERG current change (%, negative = inhibition) at 10uM” value read?
Answer: -16.2%

Question: With `O=c1[nH]c2ccccc2cc1CN(CC1CCCO1)S(=O)(=O)c1ccccc1` (stereo not drawn) as the compound, how does the “hERG current change (%, negative = inhibition) at 10uM” value read?
Answer: -10.3%

Question: For `Cc1ccc(S(=O)(=O)Cc2ccc(C(=O)N3CCCCCC3)o2)cc1`, which “hERG current change (%, negative = inhibition) at 10uM” value is on record?
Answer: -15.4%

Question: With `CCCOc1cccc(C(=O)Nc2cc(NC(=O)c3ccco3)ccc2OC)c1` as the compound, how does the “hERG current change (%, negative = inhibition) at 10uM” value read?
Answer: -81.2%

Question: With `O=C(CSc1nc2ccccc2c(=O)n1Cc1ccccc1)NCc1ccco1` as the compound, how does the “hERG current change (%, negative = inhibition) at 10uM” value read?
Answer: -39.6%

Question: How did the “hERG current change (%, negative = inhibition) at 10uM” value turn out when `CC1CCC(C(C)C)C(OC(=O)C2=C3c4ccccc4S(=O)(=O)N3CC2)C1` (stereo not drawn) was run?
Answer: 12.3%

Question: For `Cc1ccc(C(=O)N2CCN(CCNC(=O)C(=O)NCc3ccc(Cl)cc3)CC2)cc1`, which “hERG current change (%, negative = inhibition) at 10uM” value is on record?
Answer: -74%

Question: `O=C1CCc2cc(S(=O)(=O)NCc3ccccc3Cl)ccc2N1` was tested. Which “hERG current change (%, negative = inhibition) at 10uM” value did it give?
Answer: -23.4%

Question: For `COc1ccc(/C=C2\CCc3ccccc3C2=O)cc1Cn1cccn1`, which “hERG current change (%, negative = inhibition) at 10uM” value is on record?
Answer: 2.14%

Question: `COCc1ccc(CN2CCCC(CO)(Cc3ccccc3C)C2)o1` (stereo not drawn) was tested. Which “hERG current change (%, negative = inhibition) at 10uM” value did it give?
Answer: 2.18%

Question: For `Cc1cccc(C)c1-n1c(C)cc(/C=N/NC(N)=S)c1C`, which “hERG current change (%, negative = inhibition) at 10uM” value is on record?
Answer: 15.6%

Question: Which “hERG current change (%, negative = inhibition) at 10uM” value does the source give for `O=C(CNC(=S)N(CCCN1CCOCC1)Cc1cccs1)NC1CCCC1` here?
Answer: -19.7%

Question: How did the “hERG current change (%, negative = inhibition) at 10uM” value turn out when `COc1ccccc1C(CCNCc1ccc(N(C)C)cc1)c1ccc(OC(C)C)cc1` (stereo not drawn) was run?
Answer: -73.8%

Question: For `Cc1oc(-c2ccc(Cl)cc2)nc1CN1CCC(C(=O)N2CCc3ccccc3C2)CC1`, which “hERG current change (%, negative = inhibition) at 10uM” value is on record?
Answer: -74%

Question: How did the “hERG current change (%, negative = inhibition) at 10uM” value turn out when `COc1ccc(NS(=O)(=O)c2cccc(C(=O)NCc3ccco3)c2)cc1` was run?
Answer: -15.8%

Question: How did the “hERG current change (%, negative = inhibition) at 10uM” value turn out when `Cc1ccc(C)c(S(=O)(=O)C(C#N)c2nc3ccccc3nc2N2CC(C)OC(C)C2)c1` (stereo not drawn) was run?
Answer: 4.01%

Question: With `O=C(c1noc2c1CCCC2)N1CCN(c2ccccc2)CC1` as the compound, how does the “hERG current change (%, negative = inhibition) at 10uM” value read?
Answer: -17.6%

Question: `COc1ccccc1C(=O)NC(C)c1cccc2ccccc12` (stereo not drawn) was tested. Which “hERG current change (%, negative = inhibition) at 10uM” value did it give?
Answer: 8.02%

Question: With `OC(CNCc1ccc(F)cc1)(c1ccccc1)c1ccc(F)cc1` (stereo not drawn) as the compound, how does the “hERG current change (%, negative = inhibition) at 10uM” value read?
Answer: -33.8%
